Screening data from PubChem BioAssay.
Shown are actives, neighbours in structure and some others; about 9.5% of the full set was active somewhere.
Pf growth 48h = inhibits P. falciparum growth in the first generation, 48 h | P. falciparum luciferase growth in erythrocytes, 48 h | Potency, µM (titrated, usually from 28.7 µM), for the others: at the highest dose activity change, negative = inhibition, actives largely listed as inhibitors | hit rate 5.9% among 310,000 | AID 504832; further: on the % scale 0 is the no-effect control and ±100 the full control effect
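Growth was read as firefly luciferase luminescence after a 48 h, 37 C, 5% CO2 exposure of compounds to reporter-bearing P. falciparum cultures (0.1% parasitemia, 2% hematocrit final) in Albumax-supplemented RPMI 1640.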
NS1 inh = blocks influenza NS1 protein function; Potency, µM (highest dose often 46.1 µM), inactives show top-dose activity, positive = more growth; hit rate 0.4% among 270,000; AID 2326; calls by dose curve; further: actives are rising curves; nearly all actives have a fitted effect of over 50% in size
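Growth recovery, yeast-based: influenza A NS1 expressed in S. cerevisiae causes slow growth, and suppressors are detected by OD600. The parent strain without NS1 is used as positive control.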
Pf growth 96h = P. falciparum growth inhibition at 96 hour, primary screen for plastid delayed-death inhibitors; P. falciparum luciferase reporter growth, 96 h; Potency, µM (top dose mostly 28.7 µM), for the others: top-dose activity change, negative = inhibition, usual class: inhibitors; hit rate 6.9% among 320,000; further: on the % scale 0 is the no-effect control and ±100 the full control effect
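P. falciparum expressing integrated firefly luciferase, in erythrocytes at 2% hematocrit, 0.05% parasitemia, incubated with compounds 96 h at 37 C, 5% CO2. Growth inhibition read as loss of luminescence; two-generation exposure targets delayed-death apicoplast inhibitors.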
RE007 growth inh = less growth of the S. pombe RE007 Vpr strain; Potency, µM (highest dose often 92.2 µM), without a hit: at the top dose activity change, negative = less growth, actives largely listed as inhibitors; S. pombe RE007 Vpr strain, BacTiter-Glo ATP luminescence, 24 h; hit rate 0.21% among 360,000; active means well fitted falling curve with a large enough effect; inconclusive means small, poorly fitted or top-dose-only effect; inactive means no such curve, though single readings can be large or run the other way; further: on the % scale 0 is the no-effect control and ±100 the full control effect; nearly all actives have a fitted effect of over 50% in size
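Fission yeast RE007 carrying one integrated HIV-1 vpr copy, seeded at OD 0.01 in PMG+AL medium with 23 nL pinned compound. Grown 24 h at 30 degrees; viability read by BacTiter-Glo luminescence after 5 min.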
SARS PLP yeast = inhibitors of SARS-CoV papain-like protease in yeast. S. cerevisiae expressing SARS-CoV PLpro, growth rescue. Potency, µM (highest dose often 32.9 µM), without a hit: at the highest dose activity, positive = growth rescue, usual class: activators. hit rate 0.19% among 330,000; calls by dose curve; further: 0% is about no effect; nearly all actives have a fitted effect of over 55% in size
* = called active by the depositor; ? = inconclusive; / = no result shown; ! = a repeat was not active; [ ] = remark or other dose. Unless noted, the call rests on the fitted dose curve; in most records, active means well fitted inhibition curve with a large enough effect; inconclusive means small, poorly fitted or top-dose-only effect, or another doubt; inactive means no such curve, though single readings can be large or run the other way. Potency means the concentration at half of the fitted maximal effect.

SMILES	Pf growth 48h	NS1 inh	Pf growth 96h	RE007 growth inh	SARS PLP yeast
CCOC(=O)c1ccc(NS(=O)(=O)c2ccc3c(c2)NC(=O)CCS3)cc1	-16%	-1%	?	-7%	-5%
Cn1nnnc1Sc1ncnc2scc(-c3cccc4c3sc3ccccc34)c12	/	/	/	/	15%
N#CC[C@H](Cc1ccccc1)N1CCN(CCc2ccccc2)CCC1=O	-45%	14%	3.7µM*	-15%	-8%
C[C@]12C=CC(=O)N[C@@H]1CC[C@@H]1C2CC[C@]2(C)C(C(=O)Nc3cc(C(F)(F)F)ccc3C(F)(F)F)CC[C@@H]12 (stereo partly specified)	4.8µM*	/	3.4µM*	/	/
COc1ccc(C(=O)c2c3ccccc3[n+]([O-])n2Cc2ccc(C(N)=O)cc2)cc1	?	/	6.6µM*	-16%	-4%
CN(C)c1ccc(NC(=O)CCN2C(=O)c3cccc([N+](=O)[O-])c3C2=O)cc1	50%	-4%	12µM*	-12%	-6%
COc1ccc2c(c1OC)C(C1c3c(cc4c(c3OC)OCO4)CCN1C)OC2=O (stereo unspecified)	?	6%	?	2%	-1%
COC(=O)C1=C(C)OC(N)=C(C#N)C12C(=O)Nc1ccccc12 (stereo unspecified)	33%	4%	3%	-3%	1%
CCOP(=O)(OCC)c1nc(-c2ccccc2)oc1NCc1ccccc1	7.4µM*	-50%	2.6µM*	5%	-7%
CC(=O)Nc1ccc(NC(=O)CCS(=O)(=O)c2ccc3c(c2)oc(=O)n3C)cc1	17%	13%	9.3µM*	-4%	-1%
CCOC(=O)C1=C(c2ccccc2)NC(SCC)=C(C#N)C1c1cccnc1 (stereo unspecified)	?	2%	8.3µM*	14%	-1%
CCOC(=O)c1[nH]c2c(c1C)C(=O)CC(c1ccc(OC)c(OC)c1)C2 (stereo unspecified)	?	3%	42%	10%	1%
CC1(C(=O)NS(=O)(=O)c2ccc(Cl)s2)CCN1C(=O)c1ccc(C2CCCCC2)cc1 (stereo unspecified)	/	/	/	3%	/
COc1ccccc1NC(=O)c1cc2cc(Br)ccc2cc1O	2.9µM*	-61%	?	-26%	-20%
CCO[C@@H]1OC(C(=O)N2CCN(Cc3ccc4c(c3)OCO4)CC2)=C[C@H](C2CCCCC2)[C@H]1CCCO	?	-16%	0.93µM*	8%	0%
COc1ccc(CN2CSC(=S)N(Cc3ccccc3)C2)cc1	-26%	-27%	10%	-6%	0%
COc1ccc(-n2c(=S)[nH]c3c(sc(=S)n3-c3ccccc3)c2=O)c(OC)c1	10%	/	-24%	-25%	6%
COc1ccc(N2CCC(CNC(=S)Nc3c(C)cc(C)cc3C)C2)cc1 (stereo unspecified)	12µM*	3%	?	18%	-1%
Cn1c(=O)cc(SCC(=O)NCCC2=CCCCC2)c2ccc(Cl)cc21	-7%	0%	15µM*	7%	21%
COc1ccc(C)cc1NS(=O)(=O)c1ccc2c(c1)NC(=O)C(C)S2 (stereo unspecified)	?	9%	54%	-7%	4%
Cc1cccc(C)c1C(O)c1ncc(-c2ccccc2Cl)[nH]1 (stereo unspecified)	/	/	/	-18%	/
COc1ccc(-c2cc(C)no2)cc1S(=O)(=O)N(C)Cc1ccco1	17%	-16%	-14%	9%	-9%
CC(C)(N=NC(C)(C)C(=N)N)C(=N)N	/	4%	/	/	/
COc1ccc(NC(=S)NNC(=O)c2nnn(-c3ccccc3)c2C)cc1	9%	-15%	-6%	-4%	-6%
CCOCCCNC(=O)c1cc(C)nn1-c1ccccc1	8%	-7%	12µM*	1%	6%
SMILES	Pf growth 48h	NS1 inh	Pf growth 96h	RE007 growth inh	SARS PLP yeast
CCn1c(SCC(=O)N2CC(C)OC(C)C2)nc2c([nH]c3ccccc32)c1=O (stereo unspecified)	6.6µM*	12%	?	-7%	1%
C=CCc1ccccc1OCC(O)CNC(C)C (stereo unspecified)	13µM*	-1%	?	-19%	0%
Cc1ccc(N(Cc2ccccc2)C(=O)c2ccc(C)c(S(=O)(=O)N3CCOCC3)c2)cc1	6.6µM*	/	2.1µM*	2%	2%
C/C(=N/Nc1ccccc1[N+](=O)[O-])c1ccc(C)c([N+](=O)[O-])c1	?	5%	36%	-3%	1%
N=c1oc2ccc(Br)cc2cc1C(=O)NCc1ccc(F)cc1	-2%	-2%	2.6µM*	5%	-3%
O=C(Nc1ccc(-c2cn3ccsc3n2)cc1)c1ccc(F)c(S(=O)(=O)N2CCOCC2)c1	0%	-10%	9.3µM*	0%	-3%
CCCC[C@]12Cc3cc(C#N)ccc3C(O1)c1c(c3cc(F)ccc3oc1=O)O2	-14%[5.75 µM]	18%	1.3µM*	/	3%[6.58 µM]
O=C(Cn1c(=S)[nH]c2ccccc2c1=O)N1CCC2(CC1)OCCO2	9%	7%	40%	-1%	6%
O=S(=O)(c1ccccc1)N(F)S(=O)(=O)c1ccccc1	42%	/	29%	7%	1%
CN(C)S(=O)(=O)Oc1ccc(C(=O)Nc2cccc(C(F)(F)F)c2)cc1	?	/	1.7µM*	-6%	3%
COc1ccc(CN2C(=O)CCC2(C)c2nc3ccccc3[nH]2)cc1 (stereo unspecified)	/	/	/	9%	/
CC(=O)Nc1cc(OC(C)=O)c2nonc2c1OC(C)=O	10µM*	7%	5%	-9%	-16%
CCC(C(=O)O)C1CCC(C)C(C(C)C(O)C(C)C(=O)C(CC)C2OC3(C=CC(O)[C@@]4(CC[C@](C)(C5CC[C@@](O)(CC)C(C)O5)O4)O3)C(C)CC2C)O1 (stereo partly specified)	0.43µM*	/	0.21µM*	/	/
O=C(c1cccc(C(F)(F)F)c1)N1CCC(O)(CS(=O)(=O)Cc2ccccc2)CC1	1%	3%	0%	0%[3.69 µM]	-2%
COC(=O)[C@@H]1C[C@H]2CC[C@H](O)C[C@H]2N1Cc1ccccc1OC(=O)c1cccs1	9.3µM*	?	?	-18%	1%
COc1ccc(C)cc1S(=O)(=O)N1CCN(C(=O)c2ncoc2-c2ccc(C)cc2)CC1	1%	11%	14%	1%	0%
O=C1CCc2cc(S(=O)(=O)Nc3ccccc3)cc3c2N1CCC3	-2%	/	-5%	8%	3%
Cc1ccc(S(=O)(=O)N(C)c2ccc(C(=O)Nc3cccnc3)cc2)cc1	-18%	-25%	10µM*	8%	0%
O=c1cc(CO)occ1O	-2%	/	-4%	/	/
CCCN(c1ccccc1F)S(=O)(=O)c1cc(-c2cc(C)no2)ccc1OC	?	5%	15µM*	8%	-1%
CCc1ccc(-c2cc(C)no2)cc1S(=O)(=O)N1CCN(c2cccc(C)c2C)CC1	5.2µM*	28%	12µM*	3%	-4%
